In PubChem BioAssay (NCATS):
Active and inactive are the calls of the source. The call rests on the fitted dose curve; in most records, active means well fitted activation curve with a large enough effect; inconclusive means small, poorly fitted or top-dose-only effect; inactive means no such curve, though single readings can be large or run the other way.

target: Cytochrome P450 3A4 (Homo sapiens) (UniProt P08684); assay: qHTS Assay for Activators of Cytochrome P450 3A4 (AID 885); details: recombinant CYP3A4, Luciferin-PPXE luminescence, 60 min; series mostly up to 57.1 µM; further: nearly all actives have a fitted effect of over 65% in size
Summary of the method: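 Using 20nM recombinant human CYP3A4 in potassium phosphate (200mM), substrate Luciferin-PPXE at 25uM, luminescent luciferin detection followed a 60-min RT NADPH reaction; data scaled to 57 uM ketoconazole.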

Cytochrome P450 3A4 (Homo sapiens), sequence (P08684 whole entry, looked up): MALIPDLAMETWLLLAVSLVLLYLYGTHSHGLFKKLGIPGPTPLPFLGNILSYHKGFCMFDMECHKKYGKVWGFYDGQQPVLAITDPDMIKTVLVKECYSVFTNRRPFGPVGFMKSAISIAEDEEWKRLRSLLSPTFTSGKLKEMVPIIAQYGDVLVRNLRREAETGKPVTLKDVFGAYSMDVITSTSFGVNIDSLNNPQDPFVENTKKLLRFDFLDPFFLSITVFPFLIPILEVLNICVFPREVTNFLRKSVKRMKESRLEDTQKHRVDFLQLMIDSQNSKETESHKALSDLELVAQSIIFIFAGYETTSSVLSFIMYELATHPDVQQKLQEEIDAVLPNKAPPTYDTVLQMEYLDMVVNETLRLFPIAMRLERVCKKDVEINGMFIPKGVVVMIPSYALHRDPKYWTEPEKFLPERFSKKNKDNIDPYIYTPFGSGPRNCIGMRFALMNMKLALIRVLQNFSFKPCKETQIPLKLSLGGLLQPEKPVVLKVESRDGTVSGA

Activity change, positive = activation, inactive:
CCCCCCCC#Cc1ccccc1C(NC(=O)OC)C(C(=O)OC)C(=O)OC (stereo unspecified) -56.4% [at 11.4 µM]
CC(=O)OC[C@@H]1O[C@H](C/C=N\O[C@@H](C)CN2CCCCc3nc(C)c(C)cc32)C=C[C@@H]1OC(C)=O -57.2% [at 11.4 µM]
C=CC[C@@H]1C=C[C@H](Oc2ccc(C)cc2)[C@H](COC(=O)NCc2cccc3ccccc23)O1 -96.8% [at 11.4 µM]
CC1CCC2C(=O)N3C(CCC(C)C3c3ccccc3Br)C(=O)N2C1c1ccc(C#CCN(C)C)cc1 (stereo unspecified) -38.2% [at 11.4 µM]
CC1CCC2C(=O)OC(CN3C(=O)c4ccccc4C3=O)CN2C1c1ccc(Br)cc1 (stereo unspecified) -55.7% [at 11.4 µM]
C[C@@H]1OC2C3=C(C(=O)[C@H]4O[C@@H]4[C@H]3O)[C@@H]1[C@H]1[C@H](C)OC=C3[C@H](O)[C@H]4O[C@H]4/C(=N\OCc4ccccc4)[C@@]321 -58.8% [at 11.4 µM]
CCN1C(=O)[C@H]2[C@H]3[C@H](O)[C@H](O)C/C(=N/OC[C@@H](C)[C@H](OCc4ccccc4)C(C)C)[C@@H]3CC[C@@H]2C1=O -44.7% [at 11.4 µM]
CC(C)=NO[C@@H](C)CN1CCCCc2nc(C)c(C)cc21 -46.4% [at 11.4 µM]
COC(=O)C/C=C\[C@@H](C)[C@@H](/C=N\OC[C@@H](O)[C@H]1O[C@H]2OC(C)(C)O[C@H]2[C@@H]1O)OC -43.3% [at 11.4 µM]
O=C1[C@@H]2[C@H]3[C@H](O)[C@H](O)C/C(=N/OC[C@@H](O)COCc4ccco4)[C@@H]3CC[C@H]2C(=O)N1c1ccc(F)cc1F -48.8% [at 11.4 µM]
C=CCc1cccc(C2C(C)CCC3C(=O)N4C(CCC(C)C4c4cccc(CC=C)c4)C(=O)N32)c1 (stereo unspecified) -58.4% [at 11.4 µM]
C[C@@H]1/C=C\CC(=O)OC[C@H](C)C(=O)N[C@@H](Cc2ccccc2)C(=O)OC1 -37.2% [at 11.4 µM]
CO[C@@H]1COC(=O)[C@@H](C)NC(=O)C/C=C\[C@@H](C)[C@H](NS(=O)(=O)c2ccc(C)cc2)COC(=O)[C@H](C)NC(=O)C/C=C\[C@H]1C -53.2% [at 11.4 µM]
CC(=O)OC[C@@H]1O[C@@H](O/N=C2/C[C@@H](O)[C@@H](O)[C@@H]3[C@@H]4C(=O)N(c5cccc(Oc6ccccc6)c5)C(=O)[C@H]4CC[C@H]23)[C@H](OC(C)=O)[C@H](OC(C)=O)[C@@H]1OC(C)=O -36.6% [at 11.4 µM]
CCOC(=O)OCC1OC(C#Cc2ccc(Br)cc2)C=CC1OC(=O)OCC (stereo unspecified) -52.5% [at 11.4 µM]
O=C1[C@@H]2[C@H]3[C@H](O)[C@H](O)C/C(=N/OC[C@@H](O)COCc4ccco4)[C@H]3CC[C@H]2C(=O)N1c1ccc(F)cc1F -44.4% [at 11.4 µM]
C=CC[C@@H]1C=C[C@@H](O/N=C\C[C@@H]2C=C[C@H](OC(C)=O)[C@H](COC(C)=O)O2)[C@@H](CO)O1 -49.3% [at 11.4 µM]
C/C(CCC(=O)OC[C@@H]1O[C@H](C#Cc2ccccc2)C=C[C@@H]1Oc1ccc(C)cc1)=N/OC[C@@H](C)[C@H](OCc1ccccc1)C(C)C -45.8% [at 11.4 µM]
CC(C)CO/N=C1/C[C@@H](O)[C@@H](O)[C@@H]2[C@@H]3C(=O)N(Cc4ccc5c(c4)OCO5)C(=O)[C@H]3CC[C@H]12 -96.6% [at 11.4 µM]
COc1ccc(OC)c(-c2ccccc2/C=N/NS(=O)(=O)c2ccc(C)cc2)c1 -59.9% [at 11.4 µM]

Potency, inactive:
COc1c(CC(=O)c2cc3c(cc2O)OC(C)(C)C(O)C3)ccc2c1C=CC(C)(C)O2 (stereo unspecified)
COc1cc(C2c3cc4c(cc3C(O)[C@H]3COC(=O)C23)OCO4)cc(OC)c1OC (stereo partly specified)
CC1(C)CC[C@]2(C(=O)O)C(O)C[C@@]3(C)C(=CCC4[C@@]5(C)CCC(O)C(C)(C)C5CC[C@@]43C)C2C1 (stereo partly specified)
CC(C)c1c(O)ccc2c1CCC1C(C)(C)CCC[C@@]21C (stereo partly specified)
C=CC(C1=CC(=O)C(OC)=C(OC)C1=O)c1ccccc1 (stereo unspecified)
CCC1CN2CCc3cc(OC)c(OC)cc3C2CC1CC1NCCc2cc(OC)c(OC)cc21 (stereo unspecified)
